The supplement of paper PMC11732987, “Enantioselective OTUD7B fragment discovery through chemoproteomics screening and high-throughput optimisation” (Communications Chemistry, 2025)

How the values were obtained:
Assay in all cases: log2 ratio of Biotin-Ahx-Ub-VS probe labelling (fragment/DMSO); higher = less target engagement (more negative = stronger competition), active = hit call of the paper (q ≤ 0.05, log2 ratio ≤ -1)
Conditions in all cases: compound concentration: 200 uM; treatment time: 3 h
[1] = target: USP9X (UniProt Q93008)
Chain of USP9X (Q93008 whole entry, the tested form may be a part): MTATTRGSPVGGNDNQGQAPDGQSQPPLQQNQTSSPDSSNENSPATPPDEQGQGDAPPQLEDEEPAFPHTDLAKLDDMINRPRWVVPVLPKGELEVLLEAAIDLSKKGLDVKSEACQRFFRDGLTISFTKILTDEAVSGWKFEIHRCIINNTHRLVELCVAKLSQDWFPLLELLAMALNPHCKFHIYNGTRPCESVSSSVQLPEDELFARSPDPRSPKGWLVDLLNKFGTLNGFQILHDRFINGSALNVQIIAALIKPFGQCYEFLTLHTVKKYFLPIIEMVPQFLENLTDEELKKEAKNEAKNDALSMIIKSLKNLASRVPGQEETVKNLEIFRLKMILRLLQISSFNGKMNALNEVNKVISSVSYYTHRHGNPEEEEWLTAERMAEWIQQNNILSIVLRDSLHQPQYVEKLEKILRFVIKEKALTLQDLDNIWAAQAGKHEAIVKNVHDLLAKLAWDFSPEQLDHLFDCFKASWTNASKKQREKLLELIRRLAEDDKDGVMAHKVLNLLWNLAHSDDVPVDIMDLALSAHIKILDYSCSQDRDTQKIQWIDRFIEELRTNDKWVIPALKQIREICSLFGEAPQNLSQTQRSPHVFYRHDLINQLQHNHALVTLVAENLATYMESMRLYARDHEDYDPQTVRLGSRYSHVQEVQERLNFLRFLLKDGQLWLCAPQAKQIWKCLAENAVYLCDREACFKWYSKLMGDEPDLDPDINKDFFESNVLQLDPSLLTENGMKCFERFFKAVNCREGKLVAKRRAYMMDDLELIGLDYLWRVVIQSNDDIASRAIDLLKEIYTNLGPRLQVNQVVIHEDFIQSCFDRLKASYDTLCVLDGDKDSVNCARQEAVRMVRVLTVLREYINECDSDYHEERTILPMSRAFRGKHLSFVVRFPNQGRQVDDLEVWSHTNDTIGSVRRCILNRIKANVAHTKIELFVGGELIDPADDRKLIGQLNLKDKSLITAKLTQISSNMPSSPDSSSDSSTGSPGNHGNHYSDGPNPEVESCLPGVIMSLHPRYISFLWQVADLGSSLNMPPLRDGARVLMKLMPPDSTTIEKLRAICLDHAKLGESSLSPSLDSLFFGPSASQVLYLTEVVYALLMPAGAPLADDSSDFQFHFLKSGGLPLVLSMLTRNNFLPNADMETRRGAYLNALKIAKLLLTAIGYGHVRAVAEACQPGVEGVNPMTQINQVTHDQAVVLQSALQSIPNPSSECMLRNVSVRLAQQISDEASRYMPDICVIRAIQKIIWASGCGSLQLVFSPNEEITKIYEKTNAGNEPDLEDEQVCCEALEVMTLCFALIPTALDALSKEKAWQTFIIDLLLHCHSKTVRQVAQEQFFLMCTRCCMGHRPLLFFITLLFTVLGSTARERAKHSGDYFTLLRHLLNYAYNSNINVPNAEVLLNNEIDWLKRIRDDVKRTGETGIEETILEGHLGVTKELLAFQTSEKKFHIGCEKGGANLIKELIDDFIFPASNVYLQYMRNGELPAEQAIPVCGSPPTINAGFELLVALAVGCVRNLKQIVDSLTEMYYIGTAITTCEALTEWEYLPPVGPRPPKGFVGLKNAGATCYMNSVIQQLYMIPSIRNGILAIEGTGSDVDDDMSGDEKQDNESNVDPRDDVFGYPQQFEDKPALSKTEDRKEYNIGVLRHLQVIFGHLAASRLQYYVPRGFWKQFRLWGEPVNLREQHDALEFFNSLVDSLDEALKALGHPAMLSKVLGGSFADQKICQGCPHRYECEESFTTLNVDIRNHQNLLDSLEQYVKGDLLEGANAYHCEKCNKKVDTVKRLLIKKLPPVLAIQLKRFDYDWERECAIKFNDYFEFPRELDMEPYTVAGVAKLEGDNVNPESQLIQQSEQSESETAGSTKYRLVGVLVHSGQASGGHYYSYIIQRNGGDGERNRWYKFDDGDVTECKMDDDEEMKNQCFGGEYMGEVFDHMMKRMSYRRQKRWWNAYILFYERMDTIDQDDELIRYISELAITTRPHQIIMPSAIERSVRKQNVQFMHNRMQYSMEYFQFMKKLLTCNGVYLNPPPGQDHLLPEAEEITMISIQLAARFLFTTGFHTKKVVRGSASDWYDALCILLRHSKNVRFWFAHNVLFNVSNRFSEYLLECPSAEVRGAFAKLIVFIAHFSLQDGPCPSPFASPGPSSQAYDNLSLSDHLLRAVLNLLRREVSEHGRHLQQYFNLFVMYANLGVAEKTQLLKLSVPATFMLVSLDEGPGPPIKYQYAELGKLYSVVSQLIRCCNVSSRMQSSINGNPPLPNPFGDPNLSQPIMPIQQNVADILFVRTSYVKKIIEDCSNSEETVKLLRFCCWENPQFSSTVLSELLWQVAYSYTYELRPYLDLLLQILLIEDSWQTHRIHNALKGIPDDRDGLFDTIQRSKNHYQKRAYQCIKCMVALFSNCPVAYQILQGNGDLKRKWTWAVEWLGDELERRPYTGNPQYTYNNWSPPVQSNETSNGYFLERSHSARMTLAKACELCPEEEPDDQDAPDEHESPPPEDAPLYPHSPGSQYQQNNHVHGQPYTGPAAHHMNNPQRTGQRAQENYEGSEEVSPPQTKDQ
Procedure, shortened: (§1)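 HEK293T lysate (495 µg per sample, in Tris/CHAPS/IGEPAL buffer with protease inhibitors) was exposed in triplicate for 3 h to fragment at 200 µM or to vehicle, then to Biotin-Ahx-Ub-VS at 0.5 µM final for 1 h. Labelled DUBs were enriched on NeutrAvidin, digested with LysC and trypsin, and analysed by diaPASEF LC-MS/MS. Spectronaut label-free quantities were normalised to the global median, and values are average log2 ratios of fragment over vehicle from an unpaired t-test. Only proteins with ≥2 unique peptides were used.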

[2] = target: UniProt O00487
Procedure, shortened: as §1

[3] = target: UniProt O00507
Chain of UniProt O00507 (O00507 whole entry): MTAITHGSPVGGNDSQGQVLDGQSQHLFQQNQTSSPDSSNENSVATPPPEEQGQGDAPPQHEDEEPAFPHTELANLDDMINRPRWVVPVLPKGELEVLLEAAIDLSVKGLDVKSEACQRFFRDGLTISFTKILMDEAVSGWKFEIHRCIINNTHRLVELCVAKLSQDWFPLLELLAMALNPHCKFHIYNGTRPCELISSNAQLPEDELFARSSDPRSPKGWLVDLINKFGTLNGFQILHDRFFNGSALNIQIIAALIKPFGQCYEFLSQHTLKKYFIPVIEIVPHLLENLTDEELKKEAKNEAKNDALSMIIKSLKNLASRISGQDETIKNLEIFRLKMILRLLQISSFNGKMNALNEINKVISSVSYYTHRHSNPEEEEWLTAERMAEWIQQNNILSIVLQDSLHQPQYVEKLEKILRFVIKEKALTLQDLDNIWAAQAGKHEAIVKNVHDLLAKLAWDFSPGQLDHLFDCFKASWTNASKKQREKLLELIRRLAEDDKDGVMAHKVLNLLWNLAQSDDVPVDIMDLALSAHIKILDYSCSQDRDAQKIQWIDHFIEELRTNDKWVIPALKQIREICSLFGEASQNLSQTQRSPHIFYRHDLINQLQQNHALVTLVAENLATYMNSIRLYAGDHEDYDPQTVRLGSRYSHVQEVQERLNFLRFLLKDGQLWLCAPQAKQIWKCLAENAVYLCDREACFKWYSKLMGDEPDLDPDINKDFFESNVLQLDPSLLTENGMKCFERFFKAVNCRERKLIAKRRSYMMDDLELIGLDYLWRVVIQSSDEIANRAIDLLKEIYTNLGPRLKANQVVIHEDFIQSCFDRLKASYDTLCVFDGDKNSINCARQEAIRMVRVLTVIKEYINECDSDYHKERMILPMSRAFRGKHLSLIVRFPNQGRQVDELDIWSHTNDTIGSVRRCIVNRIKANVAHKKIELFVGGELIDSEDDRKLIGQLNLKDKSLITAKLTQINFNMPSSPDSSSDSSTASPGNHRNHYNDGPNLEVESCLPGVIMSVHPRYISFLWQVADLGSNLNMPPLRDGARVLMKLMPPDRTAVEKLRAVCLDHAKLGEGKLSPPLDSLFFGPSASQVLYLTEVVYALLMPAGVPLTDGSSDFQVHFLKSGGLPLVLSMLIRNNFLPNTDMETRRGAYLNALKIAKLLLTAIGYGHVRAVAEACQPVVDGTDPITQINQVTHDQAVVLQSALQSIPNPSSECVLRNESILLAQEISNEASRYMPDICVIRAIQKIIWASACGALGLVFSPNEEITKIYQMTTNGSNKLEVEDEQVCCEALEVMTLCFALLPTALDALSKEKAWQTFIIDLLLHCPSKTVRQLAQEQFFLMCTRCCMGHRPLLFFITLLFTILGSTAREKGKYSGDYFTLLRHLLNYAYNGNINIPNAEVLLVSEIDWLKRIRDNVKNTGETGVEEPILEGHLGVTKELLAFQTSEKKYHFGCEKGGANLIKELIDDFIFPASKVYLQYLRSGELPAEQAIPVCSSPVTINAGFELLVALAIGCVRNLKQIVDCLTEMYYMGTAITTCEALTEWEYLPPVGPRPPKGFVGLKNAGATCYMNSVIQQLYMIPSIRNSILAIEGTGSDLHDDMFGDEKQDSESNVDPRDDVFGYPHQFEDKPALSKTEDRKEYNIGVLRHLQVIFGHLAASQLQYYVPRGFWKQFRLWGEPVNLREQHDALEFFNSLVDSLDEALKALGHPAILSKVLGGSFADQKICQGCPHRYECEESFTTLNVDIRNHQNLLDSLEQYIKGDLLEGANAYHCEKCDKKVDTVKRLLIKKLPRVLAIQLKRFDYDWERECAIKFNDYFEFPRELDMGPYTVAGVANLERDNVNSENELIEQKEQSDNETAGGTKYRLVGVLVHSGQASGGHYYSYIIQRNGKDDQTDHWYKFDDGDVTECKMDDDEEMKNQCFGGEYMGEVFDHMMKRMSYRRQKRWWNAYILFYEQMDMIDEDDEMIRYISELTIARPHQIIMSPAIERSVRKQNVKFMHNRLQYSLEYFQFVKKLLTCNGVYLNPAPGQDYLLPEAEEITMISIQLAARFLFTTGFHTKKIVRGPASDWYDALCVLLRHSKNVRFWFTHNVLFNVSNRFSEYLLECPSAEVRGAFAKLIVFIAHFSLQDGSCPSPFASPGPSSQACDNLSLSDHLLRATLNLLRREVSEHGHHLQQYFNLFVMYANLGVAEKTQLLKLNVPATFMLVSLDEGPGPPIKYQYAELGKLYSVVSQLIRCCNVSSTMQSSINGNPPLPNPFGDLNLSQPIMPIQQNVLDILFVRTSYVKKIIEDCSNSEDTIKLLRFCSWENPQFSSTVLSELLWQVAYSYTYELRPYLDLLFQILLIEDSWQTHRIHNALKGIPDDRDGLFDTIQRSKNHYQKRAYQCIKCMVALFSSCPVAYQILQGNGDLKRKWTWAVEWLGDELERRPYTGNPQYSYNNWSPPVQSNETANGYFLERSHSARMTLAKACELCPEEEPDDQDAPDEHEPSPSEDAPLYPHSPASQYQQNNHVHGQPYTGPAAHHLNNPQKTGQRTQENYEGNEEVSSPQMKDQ
Procedure, shortened: as §1

[4] = target: UniProt P51784
Procedure, shortened: as §1

[5] = target: T1, UniProt Q5T2D3
T1 sequence (whole entry): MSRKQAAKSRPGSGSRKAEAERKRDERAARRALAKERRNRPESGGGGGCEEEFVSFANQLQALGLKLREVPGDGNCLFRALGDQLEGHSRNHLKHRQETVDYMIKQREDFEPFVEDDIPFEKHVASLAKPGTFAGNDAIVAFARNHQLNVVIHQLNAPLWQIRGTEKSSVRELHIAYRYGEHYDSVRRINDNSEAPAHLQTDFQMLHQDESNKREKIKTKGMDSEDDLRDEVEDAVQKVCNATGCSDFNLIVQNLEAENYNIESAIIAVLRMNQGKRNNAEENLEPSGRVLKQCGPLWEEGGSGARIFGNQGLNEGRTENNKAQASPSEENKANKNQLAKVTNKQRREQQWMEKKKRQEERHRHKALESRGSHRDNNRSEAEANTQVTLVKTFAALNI
Procedure, shortened: as §1

[6] = target: T2, UniProt Q8TE49
T2 sequence (whole entry): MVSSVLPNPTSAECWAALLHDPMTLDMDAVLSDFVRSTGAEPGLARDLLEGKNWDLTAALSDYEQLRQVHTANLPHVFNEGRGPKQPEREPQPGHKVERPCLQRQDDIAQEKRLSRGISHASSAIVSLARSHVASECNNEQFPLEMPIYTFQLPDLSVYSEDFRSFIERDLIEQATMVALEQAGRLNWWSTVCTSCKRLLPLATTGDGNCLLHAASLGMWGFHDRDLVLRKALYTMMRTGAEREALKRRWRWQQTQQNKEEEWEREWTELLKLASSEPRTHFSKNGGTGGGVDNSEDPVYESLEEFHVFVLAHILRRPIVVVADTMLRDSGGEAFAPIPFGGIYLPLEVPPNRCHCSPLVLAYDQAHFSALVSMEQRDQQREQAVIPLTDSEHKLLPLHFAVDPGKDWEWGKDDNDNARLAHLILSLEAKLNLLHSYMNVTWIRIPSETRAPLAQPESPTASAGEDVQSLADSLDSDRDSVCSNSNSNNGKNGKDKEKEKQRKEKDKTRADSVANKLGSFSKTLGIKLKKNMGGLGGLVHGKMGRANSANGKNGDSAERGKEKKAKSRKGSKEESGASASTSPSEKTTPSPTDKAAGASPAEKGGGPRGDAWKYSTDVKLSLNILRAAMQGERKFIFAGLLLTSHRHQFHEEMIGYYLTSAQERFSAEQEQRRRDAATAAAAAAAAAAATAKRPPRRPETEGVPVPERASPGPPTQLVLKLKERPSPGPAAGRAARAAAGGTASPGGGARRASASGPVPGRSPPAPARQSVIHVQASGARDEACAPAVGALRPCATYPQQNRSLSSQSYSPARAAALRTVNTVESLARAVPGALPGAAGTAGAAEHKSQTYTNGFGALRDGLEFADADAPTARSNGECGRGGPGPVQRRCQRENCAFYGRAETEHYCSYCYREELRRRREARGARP
Procedure, shortened: as §1

[7] = target: T3, UniProt Q9P2H5
T3 sequence (whole entry): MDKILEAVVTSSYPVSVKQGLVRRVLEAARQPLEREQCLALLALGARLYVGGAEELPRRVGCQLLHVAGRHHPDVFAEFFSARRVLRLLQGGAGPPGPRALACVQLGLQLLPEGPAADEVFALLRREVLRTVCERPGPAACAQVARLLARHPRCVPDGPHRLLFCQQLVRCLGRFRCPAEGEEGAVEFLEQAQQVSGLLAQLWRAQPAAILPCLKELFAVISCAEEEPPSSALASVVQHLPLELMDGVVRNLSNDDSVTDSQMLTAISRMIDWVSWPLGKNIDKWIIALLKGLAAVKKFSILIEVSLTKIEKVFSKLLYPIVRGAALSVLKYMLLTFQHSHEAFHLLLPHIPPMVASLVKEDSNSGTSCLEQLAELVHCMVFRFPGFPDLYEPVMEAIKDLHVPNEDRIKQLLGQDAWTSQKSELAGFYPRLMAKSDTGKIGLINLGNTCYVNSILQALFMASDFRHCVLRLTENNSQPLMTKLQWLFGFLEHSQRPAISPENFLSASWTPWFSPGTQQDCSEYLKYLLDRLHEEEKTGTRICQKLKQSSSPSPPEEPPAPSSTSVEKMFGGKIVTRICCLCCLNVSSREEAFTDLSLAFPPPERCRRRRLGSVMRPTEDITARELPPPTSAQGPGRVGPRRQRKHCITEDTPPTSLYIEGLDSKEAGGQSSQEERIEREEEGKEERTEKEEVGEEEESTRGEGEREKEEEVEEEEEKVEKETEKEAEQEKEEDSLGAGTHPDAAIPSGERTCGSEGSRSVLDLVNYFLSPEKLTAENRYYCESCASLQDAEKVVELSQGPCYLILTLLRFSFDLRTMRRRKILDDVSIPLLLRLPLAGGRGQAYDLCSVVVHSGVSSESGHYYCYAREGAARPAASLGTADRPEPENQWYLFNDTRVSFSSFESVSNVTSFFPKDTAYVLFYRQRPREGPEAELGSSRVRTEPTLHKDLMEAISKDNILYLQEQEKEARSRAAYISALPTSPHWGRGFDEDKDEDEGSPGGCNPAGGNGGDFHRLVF
Procedure, shortened: as §1

[8] = target: T4, UniProt Q9UGI0
T4 sequence (whole entry): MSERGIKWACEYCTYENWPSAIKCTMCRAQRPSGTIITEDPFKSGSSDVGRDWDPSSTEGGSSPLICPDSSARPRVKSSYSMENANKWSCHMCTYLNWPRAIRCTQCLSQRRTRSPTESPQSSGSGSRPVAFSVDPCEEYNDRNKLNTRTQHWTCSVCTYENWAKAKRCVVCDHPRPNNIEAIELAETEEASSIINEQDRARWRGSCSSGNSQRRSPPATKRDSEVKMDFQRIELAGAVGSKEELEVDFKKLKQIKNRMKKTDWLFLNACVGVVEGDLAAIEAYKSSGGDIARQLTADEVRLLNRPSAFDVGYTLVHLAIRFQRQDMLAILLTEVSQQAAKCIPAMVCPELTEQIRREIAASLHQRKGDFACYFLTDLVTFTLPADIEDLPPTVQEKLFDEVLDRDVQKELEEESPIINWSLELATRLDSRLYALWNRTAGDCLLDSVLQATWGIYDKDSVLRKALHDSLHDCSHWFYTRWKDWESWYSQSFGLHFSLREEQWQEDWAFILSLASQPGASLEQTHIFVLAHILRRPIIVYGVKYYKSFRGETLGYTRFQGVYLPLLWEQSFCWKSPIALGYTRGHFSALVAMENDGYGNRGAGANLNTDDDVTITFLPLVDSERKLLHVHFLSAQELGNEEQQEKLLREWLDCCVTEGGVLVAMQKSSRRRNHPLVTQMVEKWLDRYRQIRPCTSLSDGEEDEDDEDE
Procedure, shortened: as §1

[9] = target: T5, YOD1 (UniProt Q5VVQ6)
T5 sequence (whole entry): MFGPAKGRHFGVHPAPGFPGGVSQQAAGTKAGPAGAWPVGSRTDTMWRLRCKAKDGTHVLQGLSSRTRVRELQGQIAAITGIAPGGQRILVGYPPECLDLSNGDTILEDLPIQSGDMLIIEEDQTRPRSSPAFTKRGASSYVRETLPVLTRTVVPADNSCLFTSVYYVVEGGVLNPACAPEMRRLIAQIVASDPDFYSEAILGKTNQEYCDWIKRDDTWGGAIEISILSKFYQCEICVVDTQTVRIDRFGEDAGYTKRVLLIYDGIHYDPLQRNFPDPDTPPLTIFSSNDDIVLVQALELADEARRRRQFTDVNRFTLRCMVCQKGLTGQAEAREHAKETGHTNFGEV
Procedure, shortened: as §1

Measured: log2 ratio of Biotin-Ahx-Ub-VS probe labelling

O=C(CCl)NCc1ccc(N2CCOCC2)nc1
inactive: [1] -0.26 | [2] -0.226 | [3] -0.134 | [4] -0.0382 | [5] -0.374 | [6] -0.316 | [7] -0.162 | [8] -0.475 | [9] -0.207
